Experimental data published in PubChem BioAssay AID651599 (National Center for Advancing Translational Sciences (NCATS), 2012).
Results filed as inconclusive are left out. The source made the active and inactive calls. Calls come from the whole dose curve; as a rule, active = well fitted inhibition curve with a large enough effect; inconclusive = small, poorly fitted or top-dose-only effect; inactive = no such curve, though single readings can be large or run the other way.

What follows are compounds tested against Tumor susceptibility gene 101 protein (Homo sapiens) (UniProt Q99816) (assay: qHTS Assay for Iinhibitors of HIV-1 Budding by Blocking the Interaction of PTAP/TSG101: Hit Validation in TR assay). Conditions: Tsg101 binding domain + Texas Red-labeled PTAP peptide, fluorescence polarization, 20 min; series mostly up to 57.5 µM.
Sequence of Tumor susceptibility gene 101 protein (Homo sapiens) (Q99816 whole entry, looked up, the tested form may be a part): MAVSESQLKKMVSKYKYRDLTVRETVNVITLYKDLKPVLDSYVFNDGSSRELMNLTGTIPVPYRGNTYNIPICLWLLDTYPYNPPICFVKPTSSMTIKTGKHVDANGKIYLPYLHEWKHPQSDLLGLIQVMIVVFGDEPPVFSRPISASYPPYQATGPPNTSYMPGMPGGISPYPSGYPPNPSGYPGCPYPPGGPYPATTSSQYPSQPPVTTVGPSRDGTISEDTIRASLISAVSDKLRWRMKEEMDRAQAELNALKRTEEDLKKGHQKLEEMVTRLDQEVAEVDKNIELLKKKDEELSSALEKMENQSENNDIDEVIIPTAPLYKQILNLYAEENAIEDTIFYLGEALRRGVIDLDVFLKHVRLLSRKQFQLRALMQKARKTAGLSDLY
Summary of the method: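 Fluorescence polarization: Tsg101 binding domain (10 uM final) with Texas Red-labelled PTAP peptide (50 nM final) in HEPES pH 7.5, 0.15 M NaCl, Tween 20, EDTA, TCEP; 20 min binding at room temperature after compound addition.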

Potency, inactive:
O=C1c2ccccc2-c2onc3ccc(NCc4ccco4)c1c23
COc1ccccc1NC(=O)c1sc2nc(Cc3ccccc3)cc(C(F)(F)F)c2c1N
O=C(C1=NN(c2ccccc2)C2C(=O)N(c3ccccc3)C(=O)C12)c1ccccc1 (centres undefined)
Cc1cc(=O)c2c([nH]1)c(C)cc1[nH]c(C)c(C)c12
COc1cc(C2C=C(c3cccs3)Nc3ncnn32)cc(OC)c1OC (centres undefined)
CCOc1ccc(-c2nn(-c3ccccc3)cc2/C=C2\SC(=S)N(C3CCS(=O)(=O)C3)C2=O)cc1 (centres undefined)
Cn1c(O)c(N=Nc2ccc(F)cc2)c2ccccc21
CCOc1ccc(NC(=O)N(C2CCCCC2)C(C)c2ccncc2)cc1 (centres undefined)
Cc1ccc(C2C=C(c3ccccc3)Nc3nc(NS(C)(=O)=O)nn32)cc1 (centres undefined)
O=c1c(/C=C(\O)c2ccccc2)nc2ccccc2n1-c1ccccc1
CCCN1CCN(S(=O)(=O)c2cn(C)nc2C)CC1
CCCCCCn1c(=O)[nH]c2nc3cc(N)ccc3nc2c1=O
CC1=Nc2ccccc2/C1=C\c1nc(-c2ccc(F)cc2)oc1O
CCN(CC)c1ccc(/C=C(\C#N)C(=O)NCc2ccccc2)cc1
Nc1nnnn1/N=C/c1cc(Cl)cc(Cl)c1O
CC(C)c1cc(=O)oc2c3c4c(cc12)CCCN4CCC3
Cc1c2ccccc2nc2c(F)c(NCCO)c(F)c(F)c12
Cn1c(/C(C#N)=C/c2ccc(-c3ccc(S(N)(=O)=O)cc3)o2)nc2ccccc21
CC1C2C(C)N(C)C(=O)N(C)C2N(C)C(=O)N1C (centres undefined)
O=[N+]([O-])c1ccc(Sc2cccc[n+]2[O-])c2nonc12
Cc1nc2nc(-c3cccs3)cn2nc1C
COc1ccc(-c2onc3ccc(Br)cc23)cc1
O=c1[nH]c(S)c(/C=C2\C=Nc3ccccc32)s1
Cc1cccc(CCNC(=O)c2sc3nc4n(c(=O)c3c2C)CCCC4)c1
COc1ccc(CCn2c(NN=C(C)C)nc3c2c(=O)[nH]c(=O)n3C)cc1
O=C(NCc1ccc(F)cc1)c1cccc2c1C(=O)c1ccc(N3CCC(Cc4ccccc4)CC3)cc1S2(=O)=O
C1=C(c2ccc(-c3ccccc3)cc2)Nc2ncnn2C1c1ccco1 (centres undefined)
Nc1c(C(=O)c2cccs2)sc2nsc(SCCN3CCCCC3)c12
COc1ccc2c(C#N)c3ccccn3c2c1
CCCCCCn1c(=O)[nH]c2nc3cc(N)c(C)cc3nc2c1=O
CN(N=Nc1ccc([N+](=O)[O-])cc1)c1ccccc1
CCOC(=O)c1cc2n(c1N)-c1ccccc1C2=O
Cc1cc(=O)oc(C)c1C(=O)Nc1ccc2ncccc2c1
O=C(OCCN1C(=O)c2cccc3c(N4CCOCC4)ccc(c23)C1=O)c1cccc(Cl)c1
Oc1ccc2ccccc2c1-c1sc(Nc2ccccc2)n[n+]1-c1ccc(F)cc1
COCC1CCN(Cc2c(C(=O)N3CCc4ccccc4C3)nc3ccc(Cl)cn23)C1 (centres undefined)
CCN(CC)CCCNc1ccc2ncn3c4ccc(O)cc4c(=O)c1c23
CC(=O)OCCn1c2nc(=O)[nH]c(=O)c-2nc2cc(C)c(C)cc21
COc1ccc(CNC(=O)C(C#N)c2nc3ccccc3nc2N2CCCC2)cc1 (centres undefined)
